Hits are enriched below; roughly 4.7% of the tested compounds scored in any of these assays.
tim23-1 inh: growth inhibitors of tim23-1 mutant yeast, primary screen, luminescence, uHTS. S. cerevisiae tim23-1 growth, BacTiter-Glo luminescence, 24 h. inhibition, % at 20 µM. 1.3% of 330,000 active. AID 463212, 2010;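 active = growth inhibition of the mutant yeast at or above 50%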;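 also: temperature-sensitive mutant grown at 25 °C; plate controls were DMSO-treated mutant yeast for no effect and medium wells lacking yeast for full effect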
PfHsp90 yeast 2: growth inhibition of PfHsp90-expressing yeast, primary screen, antimalarial PfHsp90 inhibitor project, S. cerevisiae, BacTiter-Glo luminescence, single point, set 2; BacTiter-Glo ATP, 48 h; yeast lacking PDR1 and PDR3 efflux regulators; inhibition, % at 9.4 µM; 0.32% of 310,000 active; AID 504621, 2011;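 active = every replicate shows inhibition above about 80%, whatever the replicate mean, limit read from the data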;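 also: 0% = DMSO neutral controls and 100% = 20 µM radicicol positive controls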
EBI2 block: EBI2 receptor antagonists, beta-arrestin recruitment, primary screen, cell-based, luminescence, 7a,25-OHC stimulation, uHTS; 0.81% of 360,000 active; AID 651636, 2012; G-protein coupled receptor 183 (Homo sapiens), P32249; 7a,25-OHC stimulated; inhibition, % at 5 µM; in the data active = inhibition above about 38%;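 also: enzyme fragment complementation signal reports receptor beta-arrestin coupling in cells; 0% = agonist plus DMSO wells and 100% = wells without agonist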
Target sequence (P32249 whole entry, looked up, the tested form may be a part): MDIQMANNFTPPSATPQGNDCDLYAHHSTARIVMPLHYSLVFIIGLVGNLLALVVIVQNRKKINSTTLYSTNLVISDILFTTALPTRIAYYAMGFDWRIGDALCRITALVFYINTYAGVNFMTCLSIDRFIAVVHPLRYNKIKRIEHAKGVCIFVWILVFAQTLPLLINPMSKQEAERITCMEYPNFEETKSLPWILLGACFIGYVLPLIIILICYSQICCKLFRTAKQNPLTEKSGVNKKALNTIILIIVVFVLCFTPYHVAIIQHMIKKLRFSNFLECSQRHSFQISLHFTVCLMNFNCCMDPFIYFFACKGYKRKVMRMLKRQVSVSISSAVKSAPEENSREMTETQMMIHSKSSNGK
SKKanGAS inh: S. pyogenes SKKanGAS growth inhibitors in kanamycin, primary screen, streptokinase expression inhibitor project, SKKanGAS strain, BacTiter-Glo luminescence | 6 h | AID 1662, 2009 | 1.3% of 300,000 active | inhibition, % at 7.5 µM;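 active = mean replicate score, as percent of positive control median, at least 50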;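 also: strain carries kanamycin resistance gene driven by streptokinase promoter and grows in 40 µg/ml kanamycin; loss of luminescence reflects streptokinase promoter inhibition or plain growth inhibition; 0% = median of DMSO wells and 100% = positive control at its reference dose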
TIM10 inh: growth inhibitors of isogenic TIM10 control yeast, primary screen, counter-screen for tim10-1 yeast inhibitor project, luminescence, uHTS. S. cerevisiae TIM10 strain growth, BacTiter-Glo luminescence, 24 h. inhibition, % at 10 µM. 1.4% of 330,000 active. AID 463195, 2010;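 active = inhibition of 40% or more at the single tested concentration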;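 also: wild-type TIM10 isogenic control strain grown at permissive 25 °C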
tim10-1 inh: growth inhibitors of tim10-1 mutant yeast, primary screen, luminescence, uHTS; S. cerevisiae tim10-1 ts strain growth, BacTiter-Glo, 24 h; inhibition, % at 20 µM; 2.2% of 330,000 active; AID 463190, 2010;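 active = inhibition of at least 40%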;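 also: mutant grown at 25 °C; 0% = DMSO wells with yeast and 100% = wells holding no yeast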
tim10-1 confirm: growth inhibitors of tim10-1 mutant yeast, confirmation, single concentration, luminescence, S. cerevisiae. shares compounds with tim10-1 inh. inhibition, % at 20 µM. S. cerevisiae tim10-1 ts strain growth, BacTiter-Glo, 24 h. 56% of 7,400 active;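 active = inhibition of yeast growth at or above a set limit in either of two repeat tests at 20 µM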;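 also: tim10-1 mutant grown at permissive 25 °C to find synthetic lethal compounds; 0% = DMSO yeast wells and 100% = medium wells without yeast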
tim10 confirm: growth inhibitors of wild-type TIM10 yeast, confirmation, counter-screen for tim10-1 synthetic lethality project, single concentration, luminescence, S. cerevisiae | shares compounds with TIM10 inh | S. cerevisiae tim10 strain growth, BacTiter-Glo luminescence, 24 h | inhibition, % at 10 µM | 63% of 4,600 active | AID 463215, 2010;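 active = inhibition of yeast growth at or above a set limit in either of two replicates at 10 µM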;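 also: this counterscreen used the strain with wild-type TIM10; 0% = yeast with DMSO and 100% = medium wells lacking yeast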
tim23-1 conf: tim23-1 mutant yeast growth inhibitors, confirmation, luminescence, single concentration; 83% of 4,400 active; S. cerevisiae tim23-1 growth, BacTiter-Glo luminescence, 24 h; shares compounds with tim23-1 inh; inhibition, % at 20 µM; AID 463218, 2010;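 active = inhibition above about 39% in either of two replicate wells at 20 µM, limit read from the data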;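 also: temperature-sensitive tim23-1 mutant grown at 25 °C; 0% = DMSO wells with yeast and 100% = medium wells without yeast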
EBI2 conf: EBI2 antagonist hit retest, beta-arrestin, confirmation, cell-based, single concentration, luminescence, 7a,25-OHC stimulation | shares compounds with EBI2 block | inhibition, % at 5 µM | 7a,25-OHC antagonism | 29% of 2,400 active;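 active = inhibition of at least 50%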
EBI2 ag: EBI2 agonist activity of antagonist hits, confirmation, counter-screen for EBI2 antagonist project, cell-based, single concentration, agonist mode, luminescence; shares compounds with EBI2 block; EBI2-expressing cells, 60 min; 0% vehicle, 100% 7α,25-dihydroxycholesterol control; activation, % at 5 µM; 2,400 tested, under 10 active;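 active = activation of at least 50%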
bGal cs: E. coli beta-galactosidase enzyme inhibition, confirmation, counter-screen for EBI2 antagonist project, biochemical, luminescence, single concentration; shares compounds with EBI2 block; purified beta-galactosidase, luminescent Galacton Star, 15 min; inhibition, % at 5 µM; 1% of 2,400 active;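 active = replicate-average signal at least 3 plate SD below neutral wells, shown as high inhibition, flagging enzyme-inhibiting false positives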;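 also: 0% = DMSO wells with enzyme and 100% = wells lacking enzyme; higher means stronger loss of beta-gal luminescence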
* marks the source's active call; other numbers are inactive results; nt = no result given.

SMILES	tim23-1 inh	PfHsp90 yeast 2	EBI2 block	SKKanGAS inh	TIM10 inh	tim10-1 inh	tim10 confirm	others
O=C(c1ccc2ncsc2c1)N1CCN(c2ccccc2Cl)CC1	42	12	74*	3	18	49*	nt	tim10-1 confirm=38*;EBI2 conf=54*;EBI2 ag=1;bGal cs=1
CCn1c(=O)c(C(=O)NCCc2ccccc2)c(O)c2ccccc21	-4	20	14	13	11	-7	nt
CC(C)Cn1c(N)c(C(=O)COC(=O)c2c(O)c(Cl)cc(Cl)c2Cl)c(=O)n(C)c1=O	51*	-21	16	nt	26	42*	nt	tim10-1 confirm=26;tim23-1 conf=58*
CCOC(=O)C1CCN(CC(=O)c2ccc(O)c(C)c2O)CC1	-17	7	-2	3	-1	-1	nt
O=C(N/C(=C/c1ccc(Cl)cc1)c1nc2ccccc2[nH]1)c1ccco1	-2	-10	0	-4	3	5	nt
Cc1ccc2c(C)c(C(=O)N3CCN(Cc4ccc5c(c4)OCO5)CC3)oc2c1C	43	8	44*	0	20	47*	nt	tim10-1 confirm=8;EBI2 conf=16;EBI2 ag=2;bGal cs=5
O=C1COc2ccc(-c3csc(=Nc4ccc(OC(F)F)cc4)n3CC3CCCO3)cc2N1 (configuration not stated)	5	nt	70*	2	40*	29	38*	EBI2 conf=55*;EBI2 ag=-2;bGal cs=-15
COc1cccc(CN2CCN(C(=O)c3ccc(-c4ccccc4)cc3)CC2)c1OC	31	0	65*	0	39	44*	nt	tim10-1 confirm=27;EBI2 conf=44;EBI2 ag=0;bGal cs=10
N/C(Cc1ccc(Cl)cc1)=N\OC(=O)c1ccc2ccccc2c1	50	5	48*	-4	75*	64*	3	tim10-1 confirm=60*;EBI2 conf=16;EBI2 ag=2;bGal cs=6
CN1CCN(C(=O)OC2CC3CC2[C@H]2CCCCN2C3=O)CC1 (some centres not stated)	nt	nt	-6	nt	nt	nt	nt
Cc1ccc(O)c(NC(=O)C2CC(c3c(F)cccc3Cl)=NO2)c1 (configuration not stated)	54*	-31	10	9	25	44*	nt	tim10-1 confirm=26;tim23-1 conf=60*
COc1ccc(C(=O)O/N=C(\N)c2ccccc2)c(OC)c1	60*	-1	15	nt	70*	76*	67*	tim10-1 confirm=72*;tim23-1 conf=87*
Cc1[nH]c(-c2ccc(F)cc2)cc1C(=O)N1CCN(c2ccccc2F)CC1	49	12	91*	46	15	47*	nt	tim10-1 confirm=40*;EBI2 conf=85*;EBI2 ag=0;bGal cs=8
Cc1ccc(-n2cnc3cc(NCc4cccs4)ccc32)cc1	28	-6	0	43	63*	56*	64*	tim10-1 confirm=57*
Nc1nc(SCc2ccc(Cl)cc2Cl)ns1	34	nt	3	12	16	25	nt
COc1ccccc1N1CCN(C(=O)c2cc(-c3ccc(F)cc3)[nH]c2C)CC1	40	3	95*	2	14	43*	nt	tim10-1 confirm=41*;EBI2 conf=71*;EBI2 ag=-1;bGal cs=-6
Cc1ccc(-c2nc3c(Cl)cc(C(F)(F)F)cn3c2Cc2ccccc2)cc1	nt	nt	6	nt	nt	nt	nt
O=C(Cc1ccc([N+](=O)[O-])cc1)N1CCCCCC1	10	10	-2	-2	-3	1	nt
CC1Cc2ccccc2N1C(=O)CN1CCC(n2nnc3cc(C(F)(F)F)ccc32)CC1 (configuration not stated)	50*	-22	-9	3	29	41*	nt	tim10-1 confirm=38*;tim23-1 conf=42*
O=C(Oc1ccccc1C(=S)N1CCOCC1)c1ccc([N+](=O)[O-])cc1[N+](=O)[O-]	54*	6	-8	0	45*	56*	49*	tim10-1 confirm=49*;tim23-1 conf=52*
COc1ccccc1-[n+]1c(C)cc(/C=C2\Sc3ccccc3N2C)cc1C	70*	-26	4	45	75*	57*	60*	tim10-1 confirm=77*;tim23-1 conf=72*
COc1ccc(/C=C2\SC(N3CCCCC3)=NC2=O)cc1	46	-10	54*	-6	31	47*	nt	tim10-1 confirm=44*;EBI2 conf=30;EBI2 ag=5;bGal cs=5
O=C(c1ccc(Cl)cc1)N1CCN(S(=O)(=O)/C=C/c2ccccc2)CC1	42	-10	92*	nt	20	46*	nt	tim10-1 confirm=22;EBI2 conf=67*;EBI2 ag=3;bGal cs=8
NC(Cc1ccc(C(F)(F)F)cc1)c1csc(Nc2ccc(S(N)(=O)=O)cc2)n1 (configuration not stated)	nt	nt	-16	nt	nt	nt	nt
CC(C)COC(=O)C(C#N)c1nc2ccccc2nc1N1CCN(Cc2ccccc2)CC1 (configuration not stated)	51*	-10	46*	20	39	42*	nt	tim10-1 confirm=12;tim23-1 conf=21;EBI2 conf=33;EBI2 ag=0;bGal cs=7
SMILES	tim23-1 inh	PfHsp90 yeast 2	EBI2 block	SKKanGAS inh	TIM10 inh	tim10-1 inh	tim10 confirm	others
CC(=O)C(Cc1ccccc1)NC(=O)COC(=O)CCN1C(=O)C2CC=CCC2C1=O (configuration not stated)	7	-19	-1	-1	4	10	nt
CCCOc1ccc(C(=O)N2CCN(c3ccc(N)cc3Cl)CC2)cc1	42	21	70*	1	33	48*	nt	tim10-1 confirm=35*;EBI2 conf=52*;EBI2 ag=-2;bGal cs=-3
CN1CCN(C(=O)c2cc(COc3c(F)cccc3F)on2)CC1c1ccccc1 (configuration not stated)	63*	110*	1	4	52*	42*	53*	tim10-1 confirm=21;tim23-1 conf=50*
N#C/C(=C\c1ccc(Cl)c([N+](=O)[O-])c1)c1ccccn1	60*	-24	53*	-2	64*	54*	73*	tim10-1 confirm=66*;tim23-1 conf=69*;EBI2 conf=58*;EBI2 ag=3;bGal cs=0
CCOC(=O)NN=C1c2ccccc2-c2ccccc21	35	-39	-7	-13	11	19	nt
CC(C)(C)CC(C)(C)NC(=O)CSCC(=O)Nc1ccc2ccccc2c1	67*	12	71*	6	35	64*	nt	tim10-1 confirm=35*;tim23-1 conf=52*;EBI2 conf=47;EBI2 ag=-1;bGal cs=-6
CCOC(=O)c1cnc2ccccc2c1NCCO	13	1	-3	-1	-3	14	nt

Assay outcomes as filed in PubChem BioAssay.
